Molecules are shown by their SMILES. Values joined by “and” are separate entries in the source; they are usually repeats but may differ in a detail not shown here. Equal entries are not always repeated. Inconclusive results are not listed. Entries that show only a call come without a potency. Where a structure was tested more than once in an assay, its records may differ in their call. Active and inactive are the calls of the source. Calls come from the whole dose curve; as a rule, active = well fitted inhibition curve with a large enough effect in the repeat runs; inconclusive = weak or mixed curves; inactive = flat fitted curve, though single readings scatter.

Sequence of Luciferin 4-monooxygenase (Photinus pyralis) (P08659 whole entry, looked up): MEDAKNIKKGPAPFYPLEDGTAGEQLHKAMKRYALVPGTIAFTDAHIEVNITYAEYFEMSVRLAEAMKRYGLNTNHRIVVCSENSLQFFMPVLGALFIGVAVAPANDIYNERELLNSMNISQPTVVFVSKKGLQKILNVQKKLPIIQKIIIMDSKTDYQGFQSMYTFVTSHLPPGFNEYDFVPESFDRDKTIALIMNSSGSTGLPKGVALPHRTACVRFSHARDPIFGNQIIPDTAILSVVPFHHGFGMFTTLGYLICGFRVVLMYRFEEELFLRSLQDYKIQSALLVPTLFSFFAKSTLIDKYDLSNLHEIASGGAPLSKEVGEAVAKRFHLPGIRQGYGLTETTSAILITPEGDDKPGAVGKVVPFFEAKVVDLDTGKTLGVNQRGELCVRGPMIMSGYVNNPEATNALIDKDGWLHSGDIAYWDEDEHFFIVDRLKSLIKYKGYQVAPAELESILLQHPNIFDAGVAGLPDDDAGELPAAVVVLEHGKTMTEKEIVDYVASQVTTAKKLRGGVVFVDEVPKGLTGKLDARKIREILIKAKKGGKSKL

The target of this assay is Luciferin 4-monooxygenase (Photinus pyralis) (UniProt P08659). The experiment in a line: qHTS assay to identify small molecule inhibitors of firefly luciferase (AID 1224835). Note: nearly all actives have a fitted effect of over 25% in size. As to conditions: purified P. pyralis luciferase, luminescence inhibition; series mostly up to 115 µM; activity change, negative = inhibition: at the top concentration. From the text:
U.S. Tox21 Program National Center for Advancing Translational Sciences [NCATS] NIH Chemical Genomics Center [NCGC] U.S. Environmental Protection Agency [EPA] National Institutes of Environmental Health Sciences [NIEHS] National Toxicology Program [NTP] U.S. Food and Drug Administration [FDA] Tox21 Assay Overview: Firefly (Photinus pyralis) luciferase is one of the most commonly used transcriptional reporters. Firefly luciferase reporter-gene assays are generally considered one of the most sensitive assay types (Wood, 1995; Wood, 1998). However, it was initially observed, in 1991, by Thompson et al., that compounds that resemble the substrates of firefly luciferase (FLuc) can act as competitive inhibitors of the enzyme, and that these compounds, upon interaction with luciferase in the cell, can actually stabilize the protein and increase its half-life. Previous profiling work by other groups to determine the prevalence of compounds that affect FLuc enzymatic activity (PubChem AID 411) identified that ~3% of the MLSMR library (then at ~72K) inhibited FLuc. […] Thus the Tox21 10K library is profiled for activity against FLuc using a biochemical assay of purified FLuc and KM concentrations of FLuc substrates (D-luciferin and ATP).
These assay plates were then treated with 23nL of compound or DMSO using a Kalypsys pin tool, which allows for delivery of a 6-point interplate titration of each compound to the assay plate (quantitative HTS.) 1 uL of firefly luciferase mix (containing 50 mM Tris acetate, pH 7.6, 0.04 uM P. pyralis luciferase, 0.01% Tween, 0.05% BSA and dH2O) was then delivered by FRD to each well. Luciferase activity was then measured using a ViewLux CCD imager.
In the case of `O=P(OCCCl)(OCCCl)OCCCl`, the Potency entry is “inactive”.
For the compound `NN=C(N)N`, the Potency result is “inactive”.
As for `N#Cc1cccnc1`, the Potency result is “inactive”.
Turning to `Cc1ccc([N+](=O)[O-])cc1`, the Potency entry is “inactive”.
For `Nc1ccc2ccccc2c1`, the “activity change, negative = inhibition” value was -6.53% (inactive).
As to `Clc1ccccc1-c1nnc(-c2ccccc2Cl)nn1`, the Potency was 1.4 µM (active) and 708 nM (active).
In the case of `CCOS(=O)(=O)OCC`, the “activity change, negative = inhibition” value was 2.99% (inactive).
In the case of `ClC(Cl)(Cl)c1ccccc1`, the Potency entry is “inactive”.
Consider `CC(C)=CC1C(C(=O)OCN2C(=O)C3=C(CCCC3)C2=O)C1(C)C` (stereo not given), for which the Potency result is “inactive”.
In the case of `Cc1ccc(N=CN(C)C=Nc2ccc(C)cc2C)c(C)c1`, the Potency result is “inactive”.
With `ClC(Cl)(Cl)Br`, the Potency result is “inactive”.
For the compound `COP(=S)(OC)Oc1ccc(S(=O)(=O)N(C)C)cc1`, the Potency result was “inactive”.
For the compound `C[N+](C)(C)CC(=O)O`, the Potency result was “inactive”.
For the compound `CCCCOC(=O)COC(=O)c1ccccc1C(=O)OCCCC`, the Potency is 12.6 µM (active) and 35.6 µM (active).
On to `ClCc1ccccn1`, for which the Potency result was “inactive”.
The same measure, in the same setting: the same measure for `CC1CC(=O)O1` (stereo not given): “inactive”.
Turning to `CCOP(=S)(OCC)SCSC(C)(C)C`, the Potency entry was “inactive”.
On to `COc1ccc(C=O)cc1OC`, for which the Potency result is “inactive”.
`CCCCCCCCCc1ccc(O)cc1`: the “activity change, negative = inhibition” value was 0.0781% (inactive).
In the case of `CCCCCCCC[N+](C)(CCCCCCCC)CCCCCCCC`, the Potency result is “inactive”.
`C=C(C)C#N`: the Potency result is “inactive”.
Turning to `Cn1c(-c2ccccc2)cc(-c2ccccc2)[n+]1C`, the Potency result was “inactive”.
Regarding `O=NN(c1ccccc1)c1ccccc1`, the Potency result is “inactive”.
On the same count and under the same terms, the same measure for `COP(=S)(OC)SCn1nnc2ccccc2c1=O`: 39.1 µM (active) and 39.9 µM (active).
On the same count and under the same terms, the entry for `CNC(=O)Oc1cccc2c1OC(C)(C)C2` is “inactive”; for `CCCCOCC1CO1` (stereo not given) it is “inactive”; for `ClCC(Cl)CCl` it is “inactive”.
`CN(C)c1ccccc1`: the Potency entry is “inactive”.
`CCNc1nc(Cl)nc(NC(C)(C)C#N)n1`: the Potency result was “inactive”.
As to `O=C1CCCO1`, the Potency entry is “inactive”.
As for `CC(C)(c1ccccc1)c1ccc(O)c(C(C)(C)c2ccccc2)c1`, the Potency result is “inactive”.
Regarding `COP(=O)(NC(C)=O)SC` (stereo not given), the Potency entry was “inactive”.
For the compound `CC1=C(C(=O)Nc2ccccc2)SCCO1`, the Potency is 36.2 µM (active) and 44.8 µM (active).
As for `CCC1(c2ccc(N)cc2)CCC(=O)NC1=O` (stereo not given), the Potency entry was “inactive”.
Take `O=C(O)c1nn(Cc2ccc(Cl)cc2Cl)c2ccccc12`: the Potency entry is “inactive”.
On to `CC(C)(c1ccccc1)c1ccc(O)cc1`, for which the Potency result was “inactive”.
Regarding `Clc1ccc(C(Cl)(Cl)Cl)cc1`, the Potency result is “inactive”.
Turning to `OC(c1ccc(Cl)cc1)(c1cncnc1)c1ccccc1Cl` (stereo not given), the Potency was 81.1 µM (active) and inactive.
Take `S=c1[nH]c2ccccc2[nH]1`: the “activity change, negative = inhibition” value was -5.81% (inactive).
As for `c1ccc(C2CO2)cc1` (stereo not given), the Potency entry was “inactive”.

For the origin of these results see PubChem BioAssay (Tox21).
